# Experimental data published in PubChem BioAssay AID588827 (Broad Institute, 2011).
# Out of some 2,400 compounds screened, about 20 (0.8%) were called active. Another 19% or so got no clear call; they are omitted. Not all results are given here. Potency and affinity values are given separately. Unmarked numbers belong to inactive results.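 The calls were made as follows: active = fitted half-maximal concentration for signal decrease at or below twice the top tested dose, in every repeat run; inconclusive = repeat runs disagree, or flat partial inhibition, or poor fit; inactive = all runs flat, wrong-direction or potency beyond limit.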
# Assay: GFP reporter loss versus dox-driven RFP – NIH3T3 R4 cells, cherry-pick, set 4, dose response (AID 588827);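 also: 0% = neutral control wells and -100% = didemnin B at 400 nM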
# Details: NIH3T3 R4 HSF-1 GFP reporter, heat shock, 48 h; series mostly up to 19.5 µM; activity change, negative = inhibition: at the top concentration
row,SMILES,"activity change, negative = inhibition"
1,O=C(CCCc1nc(-c2ccccc2Cl)no1)NC1CCCC1,8.17%
2,COc1ccc(CC(C)Nc2cccc(SC)c2)cc1 (stereo not given),-7.7%
3,O=C(CN(Cc1ccccc1Cl)S(=O)(=O)c1ccc(Cl)cc1)N/N=C/c1ccc(C(=O)O)cc1,2.93%
4,Cc1ccc(N=Nc2ccc3ccccc3c2O)cc1,6.26%
5,C=CCn1c(=NC(=O)C2CC2)sc2cc(NC(C)=O)ccc21,2.06%
6,CCCCNC(=O)C(=O)N/N=C/c1ccc(C(=O)OC)cc1,-8.74%
7,O=c1cc(-c2ccccc2)c2ccc(O)cc2o1,-13%
8,CC(=O)c1ccc(NC(=O)C2CCN(S(=O)(=O)c3cccc4cccnc34)CC2)cc1,-9.15%
9,COc1ccc(NC(=S)Nc2ccc(F)cc2)c(OC)c1,-12.6%
10,O=C(CSc1ccc(Br)cc1)Nc1ccccc1N1CCOCC1,-9.45%
11,COc1cc(C(=O)N2CCSCC2)ccc1OC1CCN(C(C)=O)CC1,-1.88%
12,COc1ccccc1Oc1ccc2c(c1)C(=O)N(c1ccc(Br)c3cccnc13)C2=O,-24.3%
13,Cc1c(Cl)cccc1NC(=O)Nc1cnccn1,-29.6%
14,CCN(CC)c1ccc(CNc2nc3ccccc3n2CCN2CCOCC2)cc1,-31.2%
15,CN(C(=O)c1ccc2c(c1)SC1=NS(=O)(=O)CCN12)C(c1ccccc1)c1ccccc1,4.39% [at 10 µM]
16,O=c1o[nH]c(-c2ccccc2)c1-c1ccccc1,5.38%
17,O=C(Nc1cccc(Cl)c1)N1CCOCC1,-24.5%
18,CCOC(=O)C1(Cc2ccc(OC)cc2)CCN(C(=O)c2csc(C)n2)CC1,-3.83%
19,Cc1ccccc1-c1nc2sc3c(c2c(=O)n1N)CCCC3,-10.4%
20,Cn1c(=O)cc(SCC(=O)N2CCN(C(=O)c3ccco3)CC2)c2ccccc21,-11.5%
21,Cc1[nH]c2ccccc2c1C(C[N+](=O)[O-])c1cccs1 (stereo not given),-1.12%
22,COc1cccc(-c2cc3nc4c(c(NCC(C)(C)CN(C)C)n3n2)CCCC4)c1,-15.6%

row,SMILES,"activity change, negative = inhibition"
1,CCOc1ccc(NC(=O)C2CCCN(c3nn4c(=O)cc(C)nc4s3)C2)cc1 (stereo not given),9.81%
2,Cc1ccc2nc(-c3ccccc3NC(=O)CCC(=O)O)c(=O)[nH]c2c1,11.3%
3,N#CC1=C(N)Oc2cc(N)ccc2C1c1ccccc1Cl (stereo not given),-13.4%
4,Cc1cc(Nc2ccc3c(c2)OCCO3)c2cc(Cl)ccc2n1,-28.1%
5,CCn1nc(C)c(/C=N/NC(=O)c2c[nH]c3ccccc23)c1C,4.32%
6,N#Cc1c(N)nc(SCc2ccncc2)c(C#N)c1-c1cccs1,-23%
7,CCOc1ccc(N(CC(=O)NC2CCCCC2)C(=O)CCC(=O)Nc2nc(C)cs2)cc1,-1.1%
8,CCSc1nnc(-c2ccc(S(=O)(=O)NCc3cccs3)cc2)o1,-22.9%
9,O=C(c1cc2c(s1)-c1ccccc1OC2)N1CCN(c2ccccc2)CC1,-1.28%
10,Cc1cc(/C=C2/C(=O)NN(c3ccccc3)C2=O)c(C)n1-c1ccc(O)cc1,-1.39%
11,C/C(=N\Nc1nncc2ccccc12)c1ccc(Cl)c([N+](=O)[O-])c1,4.2%
12,Cc1cc(Cl)ccc1OCCCC(=O)N1CCOCC1,4.58%
13,CCC(NC(=S)NC1CCCCC1)c1ccccc1 (stereo not given),3.39%
14,CCN(CC(=O)Nc1c(F)cccc1F)C(=O)Cc1n[nH]c(=O)c2ccccc12,-8.1%
15,COC(=O)C1=C(C)N(CCCC(=O)O)C(=O)NC1c1ccc(C#N)cc1 (stereo not given),-11.5%
16,O=C(CN1CCCCC1)Nc1cccc2c1OCO2,-20.8%
17,CC(CN1CCOCC1)OC(=O)C(c1ccccc1)c1ccccc1 (stereo not given),3.47%
18,O=C(O)CSCC(=O)Nc1ccc(C2CCCCC2)cc1,-19.7%
19,Cc1ccnc(NC(c2ccsc2)c2ccc3ccc(C)nc3c2O)c1 (stereo not given),77.1%
20,COc1ccc2nnc(-c3ccc(C(F)(F)F)cc3)n2n1,-29%
21,O=C1CCCC/C1=N\Nc1ccc(C2CCCCC2)cc1,-12.6%
22,COc1ccc(C(=O)C2CCCN(S(=O)(=O)c3ccccc3F)C2)c(C)c1 (stereo not given),-19.3%

row,SMILES,"activity change, negative = inhibition"
1,Cc1cc(S(=O)(=O)N2CCN=C2c2ccccc2)c(C)cc1Cl,-13.8%
2,COc1cc(/C=N/N=C2/C(=O)Nc3ccccc32)cc(OC)c1O,-6.39%
3,O=C(NCc1ccco1)C(=O)NCC(c1ccco1)N1CCOCC1 (stereo not given),-10.2%
4,CCOC(=O)C1(CCOc2ccccc2)CCN(Cc2cccc(-n3cccn3)c2)CC1,19%
5,CC(=O)N/N=C(\C)CC(=O)NC(C)(C)C,6.32%
6,C=CCn1c(C)cc(C(=O)CSc2nnc(NC(C)C)s2)c1C,-14.3%
7,CCCCN1CNC(=S)N(c2ccc(C(=O)OCC)cc2)C1,-9.47%
8,COc1ccc(-c2oc3ccccc3c2C(=O)Oc2ccccc2)cc1,0.138%
9,Cc1ccc(-c2nn(-c3ccccc3)cc2CN(C)C(=O)CCC(=O)O)cc1C,-15.5%
10,O=[N+]([O-])c1cccc(-c2nnc(-c3ccccc3)o2)c1,-13.4%
11,Cc1ccc(C(=O)N/C(=C/c2ccco2)C(=O)Nc2cccc(C(=O)O)c2)cc1,-3.67%
12,Cc1cccc(OCC(=O)Nc2cccc(C(=O)NCC(C)C)c2)c1,-11.5%
13,COc1ccc(C2NS(=O)(=O)N=C2N)cc1 (stereo not given),-1.94%
14,CC(=O)C1C(=O)c2c(cccc2[N+](=O)[O-])C1=Nc1ccc(S(N)(=O)=O)cc1 (stereo not given),-10.1%
15,CCOC(=O)N1CCN(S(=O)(=O)c2ccc3c(c2)OCC(=O)N3)CC1,-10.4%
16,Cc1ccc(-c2cn(-c3ccccc3)c(=S)[nH]2)cc1C,-10%
17,O=C(Nc1ccccc1N1CCCCC1)C1CCN(C(=O)c2ccc(Cl)cc2)CC1,-15.7%
18,CCOC(=O)c1c(NC(=O)CSc2nnc(-c3c[nH]c4ccccc34)n2C)sc2c1CCCC2,-23.8%
19,O=C(NCCCn1ccnc1)C(=O)NCC1OCCN1S(=O)(=O)c1cc(F)ccc1F (stereo not given),-8.72%
20,O=C(O)CCSc1nnc(-c2ccc3c(c2)OCO3)o1,1.52%
21,Cc1c(C(=O)c2no[n+]([O-])c2C(=O)c2cnn(C)c2C)cnn1C,12.6%
